According to ChEMBL document CHEMBL4888484, “Replenishing the malaria drug discovery pipeline: Screening and hit evaluation of the MMV Hit Generation Library 1 (HGL1) against asexual blood stage Plasmodium falciparum ,using a nano luciferase reporter read-out” (2022):
About 420 (8.8%) of roughly 4,800 compounds showed an effect of 50% or more. Shown is part of a subset that was picked to be rich in strong results.

Test system: Plasmodium falciparum
Test: Confirmatory screen in NF54 nanoGlo assay, in single point, at 2uM, 72h
Assay type: functional, Erythrocyte
Details: timepoint 72 hour

Going from c1ccc(C[C@]2(c3ccccc3)CCNC2)cc1 to O=C(CNC(=O)OCc1ccccc1)Nc1ccc(F)cc1, the “% Inhibition” value falls from 1% to -12%.

First: O=c1cc(N2CCN(C3CCCC3)CC2)cnn1Cc1ccccc1
Second: Clc1cccc(N2CCN(Cc3nc(-c4ccco4)no3)CC2)c1
The “% Inhibition” value of the first is lower: -13% for the first, -6% for the second.

O=C(Cc1ccccc1F)N1CC(n2cnnc2C2CCOCC2)C1 and CS(=O)(=O)N1CC[C@H](N(C(=O)NCCc2ccccc2)C2CCOCC2)C1 are the same in “% Inhibition” value: -14% for the first, -14% for the second.

Going from COc1ccc([C@@H]2CN(S(=O)(=O)c3ccc(OC)cc3)CCN2C)cc1 to COc1cccc(NC(=O)Cn2c(C)ccc(NS(=O)(=O)c3ccc(C)cc3)c2=O)c1, the “% Inhibition” value rises from 1% to 63%.

Compared with O=c1[nH]c2nc(N3CCC(N4CCCCC4)CC3)ncc2c(=O)n1-c1ccc2c(c1)OCO2, COc1cc(C)c2[nH]c3c(c(=O)c2c1)CN(CC(=O)Nc1ccc2c(c1)OCCO2)CC3 is higher in “% Inhibition” value: -9% for the first, 16% for the second.

Compared with CC(C)c1cccc(Nc2nc3ccncc3n(C(C)C)c2=O)c1, COc1cccc(-c2cc(C(=O)Nc3ccc(F)c(Cl)c3)c3c(C)nn(C)c3n2)c1 is lower in “% Inhibition” value: 95% for the first, -4% for the second.

Compared with O=C(CN1CCOC2CCCCC21)N1CCOC2CCCCC21 (centres undefined), Cc1ccc(CN2CCN(CC(=O)NC3CCCCC3C)C2=O)cc1 (centres undefined) is lower in “% Inhibition” value: -9% for the first, -10% for the second.

Going from Cc1cc(C(=O)NC(C2CC2)C2CC2)c(C)o1 to Cc1ccc(CN(C)C2CCCCC2)o1, the “% Inhibition” value falls from -2% to -18%.

First: O=C1NCCC[C@@H]1NS(=O)(=O)N1CCc2ccccc2C1
Second: COCCN1C(=O)C[C@H](Nc2ccc3c(c2)CCC3)C1=O
The “% Inhibition” value of the first is lower: 0% for the first, 1% for the second.

Going from CCc1cccc(NC(=O)N2CCN(C3=CC4=NC[C@H](C)N4C=N3)CC2)c1 to COc1cccc(NC(=O)Cn2c(=O)n(C)c(=O)c3sc(N4CCCC4)nc32)c1, the “% Inhibition” value falls from 46% to 0%.

First: Cc1cc(-c2csc(CN3C(=O)CNC3=O)n2)cc(C)c1F
Second: CCCn1c(C)cnc1C1CN(S(=O)(=O)c2ccc(C)c(F)c2)C1
The “% Inhibition” value of the first is higher: -4% for the first, -6% for the second.

Going from Fc1ccccc1N1CCN(c2c3c(nc4nc(Cc5ccc(Cl)cc5)nn24)CCCC3)CC1 to c1ccc(C(c2ccccc2)N2CCN(c3nn4cnnc4c4ccccc34)CC2)cc1, the “% Inhibition” value rises from -11% to 65%.

Going from CNc1nc(N2C[C@H](C)[C@@](O)(C3CC3)C2)nc2c1CCC2 to Cc1nc([C@@H]2CCCN2c2nc(C3CCCC3)ns2)no1, the “% Inhibition” value rises from -11% to -6%.

Compared with CNC(=O)CNC(=O)c1cccc(Cl)c1, COc1cccc(-c2nc3n(c2C(=O)Nc2cccc(Cl)c2)CCS3(=O)=O)c1 is lower in “% Inhibition” value: -1% for the first, -3% for the second.

First: Cc1cc(NC(=O)c2occc2-c2ccccc2)sn1
Second: COc1ccc(C)cc1NC(=O)c1nn(-c2ccccc2)c2ccccc2c1=O
The “% Inhibition” value of the first is lower: -2% for the first, 17% for the second.

First: CN(Cc1ccccc1)c1nc2ncn(CC(=O)NC3CCCCC3)c(=O)c2s1
Second: O=C(NCc1cccc(C(F)(F)F)c1)c1csc(C(=O)NC2CCCC2)n1
The “% Inhibition” value of the first is lower: -17% for the first, -14% for the second.

First: Cc1ccc(S(=O)(=O)NCC2(CNS(=O)(=O)c3ccc(C)cc3)CN(S(=O)(=O)c3ccc(C)cc3)C2)cc1
Second: COc1ccc(CNCc2ccc(C)cc2)cc1Cn1ccnc1
The “% Inhibition” value of the first is lower: 7% for the first, 42% for the second.

Compared with COc1cccc(Cn2c(=O)c3sccc3n(CC(=O)Nc3ccc4c(c3)OCO4)c2=O)c1, COc1cccc(-c2cc(C(=O)Nc3cc(Cl)ccc3C)c3c(C)nn(C)c3n2)c1 is lower in “% Inhibition” value: 10% for the first, -15% for the second.

First: c1ccc2oc(-c3ccnc4nncn34)cc2c1
Second: Cc1c([C@@H](NCc2ncccc2O)C(C)C)oc2ccccc12
The “% Inhibition” value of the first is lower: -7% for the first, 99% for the second.

Compared with O=C(NC1CCN(Cc2ccco2)CC1)c1ccco1, CCn1cc(Cl)c(C(=O)N2CCN(C(=O)c3ccco3)CC2)n1 is lower in “% Inhibition” value: -9% for the first, -11% for the second.

Compared with CC(C)(C)OC(=O)NCC1CCCCC1C(F)(F)F (centres undefined), CC1Cc2cc(-c3ccc(CNC(=O)C(C)(O)C4CC4)cc3)ccc2O1 (centres undefined) is higher in “% Inhibition” value: 0% for the first, 4% for the second.

Compared with COc1ccc(-c2cc(C(F)(F)F)nc(-n3nc(-c4cccc(OC)c4)c(Cl)c3-c3cccc(OC)c3)n2)cc1, COc1cccc(-c2nn(-c3nc(-c4ccccc4)cc(C(F)(F)F)n3)c(-c3cccc(OC)c3)c2Cl)c1 is lower in “% Inhibition” value: 84% for the first, 54% for the second.

First: COc1cccc(-c2cc(C(=O)N3CCCN(C(=O)c4cc(-c5cccc(OC)c5)nc5ccccc45)CC3)c3ccccc3n2)c1
Second: Cc1cc([C@H](Nc2ccccn2)c2ccccc2)c(NC(=O)c2ccccc2)s1
The “% Inhibition” value of the first is lower: -1% for the first, 4% for the second.

Compared with C[C@](O)(CNC(=O)Cn1nc2ccccn2c1=O)c1cccs1, COc1cc(CNCc2cccs2)ccc1OCc1ccccc1C is lower in “% Inhibition” value: -1% for the first, -7% for the second.

Going from Clc1ccc(NC2(c3noc([C@@H]4CCCCO4)n3)CCC2)cc1 to Fc1ccc(Nc2nc3c(s2)CCCC3)cc1, the “% Inhibition” value falls from 5% to -17%.

Compared with CC1(C)C[C@@H](NC(=O)c2cc3[nH]cnc3cc2F)CCO1, Cc1ccc(-c2ccnc3c(C(=O)NC4CC4)cnn23)cc1C is lower in “% Inhibition” value: 7% for the first, -2% for the second.

First: Oc1ccc2ncccc2c1[C@@H](Nc1ccccn1)c1cccc(Br)c1
Second: Cc1cc([C@H](Nc2ccccn2)c2cccnc2)c(NC(=O)c2ccccc2)s1
The “% Inhibition” value of the first is higher: 67% for the first, 2% for the second.

First: Cc1nn(C)c(C)c1S(=O)(=O)N1CCCN(c2ccc(F)c(F)c2)CC1
Second: COc1ccc(Cl)cc1S(=O)(=O)c1cnc(N2CCOCC2)nc1N
The “% Inhibition” value of the first is higher: 3% for the first, -2% for the second.

Compared with Cc1noc(C(C)(C)NC(=O)Nc2c[nH]nc2-c2nccs2)n1, C[C@@H](CNc1ncc(C(=O)N2CCOCC2)cc1Cl)c1nncn1C is lower in “% Inhibition” value: -7% for the first, -12% for the second.

First: Cc1ccc(C)c(C(=O)CN2Cc3ccccc3C2=N)c1
Second: Fc1cccc(-n2nc(-c3ccccc3F)cc2-c2ccccc2F)c1
The “% Inhibition” value of the first is higher: 0% for the first, -6% for the second.

Going from CCOc1cc2c(cc1OC)[C@@H](N)CC2=O to CCc1nn(C)cc1CN(Cc1cccc(O)c1)C1CCC(O)CC1 (centres undefined), the “% Inhibition” value falls from 1% to -3%.

Compared with CC(C)c1cc(CN(Cc2cc(C(C)C)c(O)c(C(C)C)c2)C2CCCCC2)cc(C(C)C)c1O, N#CC1(C#N)C(c2ccc(Cl)cc2)C1(C#N)C#N is lower in “% Inhibition” value: 96% for the first, 11% for the second.
